TDP1 cell CPT: growth inhibition of DT40 Tdp1-/-;hTDP1 cells with camptothecin (screen for TDP1 inhibitors); 420,000 compounds, 12% hits; chicken DT40 Tdp1-/-;hTDP1 cells + 20 nM CPT, ATP luminescence, 48 h; AID 686979; Potency, µM (titrated, usually from 46.2 µM), most hits filed as inhibitors; note: nearly all actives have a fitted effect of over 55% in size
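Cell growth measured by CellTiter-Glo luminescence after a minimum 48 h, 37 C compound exposure with 20 nM CPT in Tdp1-knockout DT40 cells stably expressing hTDP1, seeded 400/well; qHTS titration format.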
HT1080 IDH1KD tx: toxicity to HT-1080 IDH1 knockdown cells (counter line); Potency, µM (titrated, usually from 46.1 µM), most hits filed as cytotoxic; AID 686971; HT-1080 IDH1 knockdown viability, ATP luminescence, 48 h; 360,000 compounds, 2% hits
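HT-1080-IDH1KD cells (IDH1 knocked down), 750/well in RPMI with 5% FBS, treated with compound 48 h at 37 degrees C. Viability by CellTiter-Glo luminescence, normalised to DMSO and no-cell wells; concentration-response curves classed.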
IL1B secr inh: inhibitors of inflammasome signaling (IL-1 beta secretion) | activity change, % at 57.5 µM | THP-1 LPS/ATP IL-1B secretion, AlphaLISA, 16 h; stronger effect = lower value | 360,000 compounds, 4.7% hits; in the data active = activity change below about -50%; inconclusive = mostly about -30% to -49%
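Secreted IL-1B measured by AlphaLISA bead assay after 16 h compound exposure of THP-1 cells; compounds (final up to 57.5 uM) added 1 h before LPS (250 ng/mL) and ATP (1.25 mM) stimulation; lower signal means less secretion.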
HT1080-NT tox: kills 2HG-producing HT-1080-NT fibrosarcoma cells. HT-1080-NT fibrosarcoma viability, CellTiter-Glo ATP luminescence, 48 h. Potency, µM (titrated, usually from 46.1 µM), most hits filed as cytotoxic. 360,000 compounds, 1.6% hits. AID 686970;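 note: NT is the 2HG producing partner of a matched IDH1 knockdown line; nearly all actives have a fitted effect of over 55% in size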
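Viability by CellTiter-Glo luminescence after 48 h compound exposure at 37C of HT-1080-NT cells (750/well, RPMI, 5% FBS). % activity scaled between DMSO wells and medium-only wells, then curve-fitted and categorized by curve class.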
ELG1 DNA repair: blocks ELG1-dependent DNA repair in HEK293T cells; HEK293T ELG1-luciferase reporter, luminescence, 16 h; DNA damage induced by 5-fluorouridine; Potency, µM (doses to about 46.1 µM), hits mostly inhibitors; 330,000 compounds, 2.3% hits; AID 504467; note: nearly all actives have a fitted effect of over 55% in size
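Quantitative HTS, concentration-response format. 2,000 cells/well co-treated with 5-fluorouridine and compound, 16 hr in 5% CO2 at 37 °C; ONE-Glo luminescence read after 30 min.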
TDP1 cell noCPT: qHTS for Inhibitors of human tyrosyl-DNA phosphodiesterase 1 (TDP1): qHTS in cells in absence of CPT; DT40 Tdp1-/- hTDP1 cells, no CPT, ATP luminescence, 48 h; Potency, µM (titrated, usually from 46.2 µM), hits mostly inhibitors; 420,000 compounds, 15% hits; AID 686978, 2013; note: nearly all actives have a fitted effect of over 55% in size
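Cells were dispensed at 400 per well, compounds added by pin tool, plates incubated ≥48 hr at 37 °C, then CellTiter-Glo added for 30 min at room temperature before luminescence reading. Line: DT40 Tdp1-/- complemented with hTDP1; camptothecin omitted.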
A number is an active result. Sampled rows, rich in hits. Any-hit rate of the full collection: about 19%. Unless noted, calls come from the whole dose curve; as a rule, active = well fitted curve in the direction sought with a large enough effect; inconclusive = small, poorly fitted or top-dose-only effect, or another doubt; inactive = no such curve, though single readings can be large; an effect the other way counts as inactive or inconclusive.

How did CC(C)Nc1ncnc2[nH]ncc12 do in these assays?
TDP1 cell CPT: inactive; HT1080 IDH1KD tx: inactive; IL1B secr inh: inactive; HT1080-NT tox: inactive; TDP1 cell noCPT: inactive

How did COC(=O)C(Sc1ccc(Cl)cc1)C1SC(=S)N(Cc2ccccc2)C1=O (stereo not drawn) do in these assays?
TDP1 cell CPT: 2.9µM; HT1080 IDH1KD tx: inconclusive; IL1B secr inh: inactive; HT1080-NT tox: inactive; TDP1 cell noCPT: 2.1µM

How did Cc1ccc(C)c(C(=O)Nc2cc(C)nn2-c2nc(C)cc(C)n2)c1 do in these assays?
TDP1 cell CPT: 3.26µM; HT1080 IDH1KD tx: inactive; IL1B secr inh: inactive; HT1080-NT tox: inactive; ELG1 DNA repair: inconclusive; TDP1 cell noCPT: 5.17µM

How did O=C(CNC(=S)N(Cc1ccccc1)Cc1cccs1)NCc1ccc(F)cc1 do in these assays?
TDP1 cell CPT: inactive; HT1080 IDH1KD tx: inactive; IL1B secr inh: -71.3; HT1080-NT tox: inactive; ELG1 DNA repair: inconclusive; TDP1 cell noCPT: inconclusive

Results for CCn1cc(C(=O)NCC2CCCO2)c(=O)c2cc(S(=O)(=O)N(C)C)ccc21 (stereo not drawn) ?
TDP1 cell CPT: inactive; HT1080 IDH1KD tx: inactive; IL1B secr inh: inactive; HT1080-NT tox: inactive; ELG1 DNA repair: inactive; TDP1 cell noCPT: inactive

Results for COc1ccc(-c2cc(C(=O)NCCc3ccccc3)c3c(-c4ccccc4)[nH]nc3n2)cc1OC ?
TDP1 cell CPT: 16µM; TDP1 cell noCPT: inconclusive

Results for COc1ccc(NC(=O)C2CCCN2C(=O)OC(C)(C)C)cc1 (stereo not drawn) ?
TDP1 cell CPT: inactive; HT1080 IDH1KD tx: inactive; IL1B secr inh: inactive; HT1080-NT tox: inactive; ELG1 DNA repair: inactive; TDP1 cell noCPT: inactive

Results for Cc1ccc(C2CC(c3cccs3)=NN2S(=O)(=O)c2ccc(C)cc2)cc1 (stereo not drawn) ?
TDP1 cell CPT: 20.6µM; HT1080 IDH1KD tx: inactive; IL1B secr inh: inactive; HT1080-NT tox: inactive; ELG1 DNA repair: inactive; TDP1 cell noCPT: 23.1µM

How did CCCOc1ccc(-c2nn(-c3ccccc3)cc2C2NC(=O)NC(C)=C2C(=O)OC)cc1 (stereo not drawn) do in these assays?
TDP1 cell CPT: inconclusive; TDP1 cell noCPT: 16µM

How did COc1ccccc1-c1ccc(SCc2cccc(F)c2)nn1 do in these assays?
TDP1 cell CPT: inconclusive; HT1080 IDH1KD tx: inactive; IL1B secr inh: inactive; HT1080-NT tox: inactive; ELG1 DNA repair: inconclusive; TDP1 cell noCPT: inconclusive

How did COc1ccc(C(=O)Nc2nc3ccc(S(C)(=O)=O)cc3s2)cc1 do in these assays?
TDP1 cell CPT: inactive; HT1080 IDH1KD tx: inactive; IL1B secr inh: inactive; HT1080-NT tox: inactive; ELG1 DNA repair: inactive; TDP1 cell noCPT: inactive

How did CC1CCN(C(=O)Cn2cc(SCC(=O)Nc3ccccc3)c3ccccc32)CC1 do in these assays?
TDP1 cell CPT: inactive; TDP1 cell noCPT: inactive

Results for O=C(Nc1ccc(F)cc1)OCCN1CCN(Cc2ccccc2)CCC1=O ?
TDP1 cell CPT: inconclusive; HT1080 IDH1KD tx: inactive; IL1B secr inh: inactive; HT1080-NT tox: inactive; ELG1 DNA repair: inconclusive; TDP1 cell noCPT: inconclusive

Screening results from PubChem BioAssay.
